Inhibition data for 16 compounds are collected here from ChEMBL document CHEMBL1961873, “Compounds: GSK PKIS; Assays: Nanosyn kinase panel” (2012).

In experiment [1] the test system is Proto-oncogene tyrosine-protein kinase receptor Ret (Homo sapiens), P07949 [Y791F]. The settings on record: at 1 µM.
Experiment [2] addresses Macrophage-stimulating protein receptor (Homo sapiens) (UniProt Q04912). The settings on record: at 0.1 µM.
The target is the same in experiment [3]. The following applies: at 1 µM.
Experiment [4] deals with Proto-oncogene tyrosine-protein kinase ROS (Homo sapiens) (UniProt P08922). The following applies: at 0.1 µM.
The target is the same in experiment [5]. The following applies: at 1 µM.
In experiment [6] the target is Proto-oncogene tyrosine-protein kinase Src (Homo sapiens) (UniProt P12931). The settings on record: at 0.1 µM.
Experiment [7] has the same target. The settings on record: at 1 µM.
Experiment [8] has as its target Tyrosine-protein kinase Srms (Homo sapiens) (UniProt Q9H3Y6). The following applies: at 0.1 µM.
Experiment [9] has the same target. The settings on record: at 1 µM.
The target of experiment [10] is Tyrosine-protein kinase SYK (Homo sapiens) (UniProt P43405). The settings on record: at 0.1 µM.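 Further: reported percentages are mean inhibition values for SYK.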

Sequence of Proto-oncogene tyrosine-protein kinase receptor Ret (Homo sapiens), P07949 [Y791F] (P07949 whole entry Y791F): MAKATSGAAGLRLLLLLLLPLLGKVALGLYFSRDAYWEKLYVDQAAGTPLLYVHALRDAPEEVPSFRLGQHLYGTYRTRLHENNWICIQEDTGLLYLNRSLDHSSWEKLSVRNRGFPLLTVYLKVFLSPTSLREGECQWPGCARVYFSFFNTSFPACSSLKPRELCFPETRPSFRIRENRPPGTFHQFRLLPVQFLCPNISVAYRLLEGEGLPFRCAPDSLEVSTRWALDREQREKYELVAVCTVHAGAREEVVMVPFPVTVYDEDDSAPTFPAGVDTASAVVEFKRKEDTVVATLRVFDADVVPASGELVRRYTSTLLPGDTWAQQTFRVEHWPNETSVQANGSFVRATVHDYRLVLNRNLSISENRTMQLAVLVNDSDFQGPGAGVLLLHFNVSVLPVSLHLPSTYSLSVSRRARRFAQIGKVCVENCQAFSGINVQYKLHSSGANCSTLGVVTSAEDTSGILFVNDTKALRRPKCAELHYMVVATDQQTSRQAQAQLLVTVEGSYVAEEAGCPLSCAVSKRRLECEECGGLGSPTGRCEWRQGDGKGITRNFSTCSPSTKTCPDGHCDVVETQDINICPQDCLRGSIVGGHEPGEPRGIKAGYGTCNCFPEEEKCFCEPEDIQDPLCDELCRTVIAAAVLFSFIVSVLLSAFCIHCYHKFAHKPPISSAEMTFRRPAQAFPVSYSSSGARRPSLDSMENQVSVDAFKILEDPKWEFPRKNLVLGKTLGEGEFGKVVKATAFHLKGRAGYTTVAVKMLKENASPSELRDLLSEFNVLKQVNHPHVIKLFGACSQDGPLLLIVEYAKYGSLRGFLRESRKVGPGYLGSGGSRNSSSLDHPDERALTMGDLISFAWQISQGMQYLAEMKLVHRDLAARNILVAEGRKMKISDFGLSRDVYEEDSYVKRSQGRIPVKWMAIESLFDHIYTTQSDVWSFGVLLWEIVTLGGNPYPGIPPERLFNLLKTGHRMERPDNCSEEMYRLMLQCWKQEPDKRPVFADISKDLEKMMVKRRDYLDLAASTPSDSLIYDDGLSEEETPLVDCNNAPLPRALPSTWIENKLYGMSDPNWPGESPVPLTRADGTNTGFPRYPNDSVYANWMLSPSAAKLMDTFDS
Sequence of Proto-oncogene tyrosine-protein kinase Src (Homo sapiens) (P12931 2-536 limits assumed): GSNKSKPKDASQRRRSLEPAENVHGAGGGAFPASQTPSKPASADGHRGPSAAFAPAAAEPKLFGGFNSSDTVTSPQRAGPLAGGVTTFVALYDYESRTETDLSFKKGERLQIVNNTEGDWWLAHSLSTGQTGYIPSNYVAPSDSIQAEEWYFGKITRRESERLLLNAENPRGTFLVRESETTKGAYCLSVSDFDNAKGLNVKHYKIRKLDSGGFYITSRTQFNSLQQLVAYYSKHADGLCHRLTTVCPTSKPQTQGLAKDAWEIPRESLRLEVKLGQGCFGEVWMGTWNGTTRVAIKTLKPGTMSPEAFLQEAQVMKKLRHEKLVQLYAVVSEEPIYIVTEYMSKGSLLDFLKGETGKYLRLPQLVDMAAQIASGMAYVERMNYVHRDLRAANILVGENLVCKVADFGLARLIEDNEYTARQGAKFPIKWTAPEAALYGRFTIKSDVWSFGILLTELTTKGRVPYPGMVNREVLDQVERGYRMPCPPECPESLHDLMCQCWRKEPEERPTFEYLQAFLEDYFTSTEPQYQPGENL
Sequence of Macrophage-stimulating protein receptor (Homo sapiens) (Q04912 25-304 limits assumed): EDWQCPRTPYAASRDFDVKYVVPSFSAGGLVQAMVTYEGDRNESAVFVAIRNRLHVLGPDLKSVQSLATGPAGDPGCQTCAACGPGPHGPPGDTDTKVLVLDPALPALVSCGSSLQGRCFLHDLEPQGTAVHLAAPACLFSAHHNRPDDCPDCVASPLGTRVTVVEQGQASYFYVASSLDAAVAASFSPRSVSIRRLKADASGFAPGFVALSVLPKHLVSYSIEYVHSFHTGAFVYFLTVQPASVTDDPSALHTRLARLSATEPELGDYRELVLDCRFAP
Sequence of Macrophage-stimulating protein receptor (Homo sapiens) (Q04912 310-1400 limits assumed): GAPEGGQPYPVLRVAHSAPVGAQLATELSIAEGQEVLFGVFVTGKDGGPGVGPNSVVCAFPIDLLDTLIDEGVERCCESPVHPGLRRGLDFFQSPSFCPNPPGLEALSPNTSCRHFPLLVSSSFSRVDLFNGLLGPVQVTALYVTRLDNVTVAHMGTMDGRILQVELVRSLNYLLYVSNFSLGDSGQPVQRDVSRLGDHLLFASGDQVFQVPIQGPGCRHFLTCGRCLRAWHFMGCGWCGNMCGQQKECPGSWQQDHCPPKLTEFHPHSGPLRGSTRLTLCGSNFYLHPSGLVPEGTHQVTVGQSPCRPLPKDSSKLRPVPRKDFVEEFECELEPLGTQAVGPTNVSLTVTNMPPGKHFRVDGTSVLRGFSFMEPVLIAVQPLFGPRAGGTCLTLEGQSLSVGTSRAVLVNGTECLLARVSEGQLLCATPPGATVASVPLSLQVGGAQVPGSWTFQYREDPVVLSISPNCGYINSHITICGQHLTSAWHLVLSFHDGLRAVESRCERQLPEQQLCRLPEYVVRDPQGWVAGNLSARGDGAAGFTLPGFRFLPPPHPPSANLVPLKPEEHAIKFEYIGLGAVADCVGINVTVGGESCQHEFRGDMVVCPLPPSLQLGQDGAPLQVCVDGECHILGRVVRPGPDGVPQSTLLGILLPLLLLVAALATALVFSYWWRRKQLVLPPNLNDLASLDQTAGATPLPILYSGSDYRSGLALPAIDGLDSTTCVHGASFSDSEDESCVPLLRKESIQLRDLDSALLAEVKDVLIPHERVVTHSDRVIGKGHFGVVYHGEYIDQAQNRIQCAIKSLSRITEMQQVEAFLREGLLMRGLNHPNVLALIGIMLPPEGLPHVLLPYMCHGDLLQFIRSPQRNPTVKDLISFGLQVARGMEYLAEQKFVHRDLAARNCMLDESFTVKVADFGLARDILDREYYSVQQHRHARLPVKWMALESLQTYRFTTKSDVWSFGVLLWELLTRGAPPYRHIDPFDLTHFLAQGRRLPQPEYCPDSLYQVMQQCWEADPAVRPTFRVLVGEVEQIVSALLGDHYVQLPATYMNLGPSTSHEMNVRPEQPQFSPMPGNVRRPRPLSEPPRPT
Sequence of Tyrosine-protein kinase Srms (Homo sapiens) (Q9H3Y6 whole entry): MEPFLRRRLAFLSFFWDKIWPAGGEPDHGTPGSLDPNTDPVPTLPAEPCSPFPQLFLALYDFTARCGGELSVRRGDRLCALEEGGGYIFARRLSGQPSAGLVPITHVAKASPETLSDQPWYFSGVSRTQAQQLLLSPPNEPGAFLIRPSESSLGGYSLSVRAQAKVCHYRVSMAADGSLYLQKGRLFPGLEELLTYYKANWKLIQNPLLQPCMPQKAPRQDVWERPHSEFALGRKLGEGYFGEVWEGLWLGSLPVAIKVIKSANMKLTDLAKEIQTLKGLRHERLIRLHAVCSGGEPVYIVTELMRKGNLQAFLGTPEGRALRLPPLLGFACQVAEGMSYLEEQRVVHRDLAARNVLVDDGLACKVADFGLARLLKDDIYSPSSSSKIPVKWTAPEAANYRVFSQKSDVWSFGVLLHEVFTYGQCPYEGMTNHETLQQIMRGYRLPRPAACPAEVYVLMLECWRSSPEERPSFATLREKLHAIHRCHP

Turning to `O=C1Nc2ccc(C(=O)c3ccco3)cc2C1=Cc1cc(Cl)c(O)c(Cl)c1`, the inhibition (in general, the relative decrease from the control value, in per cent) stood at 54.8% in experiment [1]; 14.5% in experiment [2]; 18.8% in [3]; 6.01% in [4]; 11.2% in [5]; 3.8% in experiment [6]. Moreover, the inhibition in experiment [7] is 15.5%; in [8], 21.3%; in [9], 59.7%; in experiment [10], -6.13%.

With `CCn1c(-c2nonc2N)nc2c(C#CC(C)(C)O)nc(OC[C@@H](N)c3ccccc3)cc21`, the inhibition is 47.4% in experiment [1]; 11.5% in experiment [2]; 6.11% in experiment [3]; 2.07% in experiment [4]; 11.2% in experiment [5]; 2.45% in [6]. Besides, the inhibition in experiment [7] is 0.1%; in experiment [8], 1.94%; in experiment [9], 5.92%; in experiment [10], -1.58%.

Consider `COc1cc2ncn(-c3cc(OCc4ccccc4Cl)c(C(N)=O)s3)c2cc1OC`, for which the inhibition in [1] is 60.2%; in experiment [2], 0.23%; in experiment [3], 13.3%; in experiment [4], 9.59%; in experiment [5], 29.2%; in [6] it was 20.5%. For the same compound, the inhibition in experiment [7] is 20.9%; in [8] it was 2.74%; in experiment [9], 7.95%; in experiment [10], -2.2%.

For the compound `COc1cccc(-n2ncc3c(N/N=C/c4cccc(F)c4)ncnc32)c1`, the inhibition is 19.5% in experiment [1]; 7.02% in experiment [2]; 24.4% in experiment [3]; 3.12% in [4]; 10.6% in [5]; 0.4% in experiment [6]. Also, the inhibition in experiment [7] is 57.2%; in experiment [8] it was -0.72%; in [9], 2.55%; in experiment [10], 9.4%.

Turning to `CN1CCC(C(=O)Nc2n[nH]c3nnc(-c4ccccc4)cc23)CC1`, the inhibition in experiment [1] was 10%; in experiment [2], -1.52%; in experiment [3] it was 14.1%; in experiment [4] it was 5.55%; in experiment [5], 9.8%; in experiment [6], 9.17%. Moreover, the inhibition was 8.13% in experiment [7], -0.14% in experiment [8], -5.75% in [9] and -4.25% in experiment [10].

Turning to `CS(=O)(=O)CCNCc1ccc(-c2ccc3ncnc(Nc4ccc(OCc5cccc(F)c5)c(C(F)(F)F)c4)c3c2)o1`, the inhibition in experiment [1] was 3.86%; in experiment [2] it was 3.73%; in experiment [3] it was 5%; in [4], 6.01%; in experiment [5], 4.01%; in experiment [6], -1.31%. Also, the inhibition is 8.28% in [7], -1.21% in [8], -1.42% in experiment [9] and -6.45% in [10].

With `CS(=O)(=O)Nc1ccc(N/C=C2\C(=O)Nc3ccccc32)cc1`, the inhibition was 50% in experiment [1]; -3.2% in experiment [2]; 6.3% in experiment [3]; 1.48% in [4]; 6.73% in experiment [5]; -2.8% in [6]. Moreover, the inhibition was 8.01% in experiment [7], -2.57% in [8], 1.32% in experiment [9] and -1.22% in experiment [10].

Consider `NCc1ccc(-c2nc(-c3ccc(Cl)c(O)c3)c(-c3ccncc3)[nH]2)cc1`, for which the inhibition in experiment [1] was 76.3%; in [2], -0.28%; in experiment [3], 2.55%; in [4], 2.98%; in experiment [5], 8.44%; in experiment [6] it was 19.8%. The inhibition in experiment [7] is 63.3%; in [8] it was 3.6%; in experiment [9], 21.7%; in experiment [10], -2.73%.

In the case of `CCn1c(-c2nonc2N)nc2cnc(Oc3cccc(NC(=O)c4ccc(OCCN5CCOCC5)cc4)c3)cc21`, the inhibition in experiment [1] turned out to be 7.86%; in experiment [2] it was 3.1%; in experiment [3], 5%; in [4] it was 8.56%; in experiment [5] it was 11%; in [6] it was 3.92%. The inhibition was 7.72% in [7], -0.56% in experiment [8], -0.69% in [9] and -4.21% in experiment [10].

With `Cc1cc(O)cc(C)c1/C=C/c1cncc(-c2nn[nH]n2)c1`, the inhibition in [1] was 14.4%; in [2], 3.43%; in experiment [3], 8.76%; in [4] it was 6.66%; in experiment [5] it was 11.7%; in [6], 11.4%. In addition, the inhibition in experiment [7] was 69.4%; in [8] it was 9.68%; in experiment [9] it was 48.1%; in [10] it was -3.2%.

In the case of `c1cnn2ncc(-c3ccnc(Nc4ccc5c(c4)OCCO5)n3)c2c1`, the inhibition in experiment [1] is 26.2%; in experiment [2], 4.39%; in experiment [3], 16.8%; in [4], 79.9%; in experiment [5], 82.7%; in [6] it was -0.83%. Besides, the inhibition in experiment [7] was 32.3%; in [8] it was -0.57%; in experiment [9], 1.78%; in [10], -8.51%.

As to `Nc1nc(-c2ccc3c(c2)C(=Cc2cc(Br)c(O)c(Br)c2)C(=O)N3)cs1`, the inhibition was 7.25% in [1]; -0.43% in experiment [2]; 2.87% in [3]; 2.9% in experiment [4]; 7.73% in experiment [5]; 0.53% in experiment [6]. For the same compound, the inhibition is -0.25% in [7], 9.94% in experiment [8], 53% in experiment [9] and 1.06% in [10].

As to `Cc1ccc(NC(=O)c2ccnc(N3CCCC3)c2)cc1-c1ccc(C(=O)NCC2CC2)cc1`, the inhibition in experiment [1] came to 11.4%; in [2], 8.6%; in [3], 6.95%; in [4], 6.76%; in experiment [5] it was 12%; in [6], 4.44%. Besides, the inhibition was 9.16% in experiment [7], -3.02% in [8], -4.02% in experiment [9] and -0.79% in experiment [10].

On to `CC1=C(C(=O)Nc2ccc3[nH]ncc3c2)C(c2ccc3ccccc3c2)CC(=O)N1` (stereo not given), for which the inhibition in experiment [1] turned out to be 60.5%; in experiment [2], 34%; in experiment [3], 67.5%; in experiment [4], 7.1%; in experiment [5], 14.5%; in [6], 13%. For the same compound, the inhibition in experiment [7] was found to be 64.9%; in [8] it was 1.12%; in experiment [9] it was 1.41%; in [10], 2.43%.

For the compound `Fc1cccc(COc2ccc(Nc3ncnc4sc(-c5cccs5)cc34)cc2Cl)c1`, the inhibition was 2.09% in experiment [1]; -5.24% in [2]; -0.08% in experiment [3]; 5.26% in experiment [4]; 4.79% in experiment [5]; 2.2% in experiment [6]. The inhibition in experiment [7] is 2.77%; in [8] it was -1.04%; in experiment [9], -1.24%; in experiment [10], 0.32%.

Regarding `Cc1ccc(C(=O)NC2CCCCC2)cc1-c1ccc(C(=O)NCC2CC2)cc1`, the inhibition in experiment [1] is 23%; in [2] it was -5.44%; in [3] it was 3.46%; in experiment [4], 6.22%; in experiment [5], 7.1%; in [6], 0.23%. Besides, the inhibition in experiment [7] is 4.58%; in [8], 2.6%; in experiment [9], 0.74%; in [10] it was -0.6%.
